From PubChem BioAssay
NadD block – NadD (S. aureus) enzyme inhibition. purified NadD enzyme, colorimetric absorbance read-out. 360,000 compounds, 0.78% hits. AID 602399. inhibition, % at 20 µM; in the data active = inhibition above about 26%
ATG4B inh – ATG4B (human) cysteine protease inhibition; Q9Y4P1; ATG4B cleavage of LC3-PLA2, NBD-HPC fluorescence, 1 h; inhibition, % at 8.33 µM; 340,000 compounds, 0.51% hits; in the data active = inhibition above about 40%
Calb FLC – affects C. albicans growth with fluconazole | AID 1979 | 300,000 compounds, 0.57% hits | C. albicans CaCi-2 (fluconazole-resistant clinical isolate) + fluconazole, Alamar Blue growth, 48 h | growth inhibition, % (test concentration not listed);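 active = growth inhibition above about 58% in most replicates, limit read from the data, passing the limit was not always enough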;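 note: all wells also contain fluconazole at 8 µg/ml as a sub-toxic cotreatment; 0% = median of DMSO wells and 100% = median of geldanamycin control wells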
FAS TE block – blocks the thioesterase domain of human fatty acid synthase; P49327; recombinant FAS-TE, OMFH fluorogenic substrate, fluorescence endpoint; inhibition, % at 15 µM; 360,000 compounds, 0.67% hits; AID 602261;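 active = compounds whose normalised, plate-corrected inhibition of enzyme fluorescence in the single-dose primary screen is 50% or more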;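 note: 0% = DMSO with enzyme and 100% = substrate without enzyme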
Target sequence (P49327 whole entry, looked up, the tested form may be a part): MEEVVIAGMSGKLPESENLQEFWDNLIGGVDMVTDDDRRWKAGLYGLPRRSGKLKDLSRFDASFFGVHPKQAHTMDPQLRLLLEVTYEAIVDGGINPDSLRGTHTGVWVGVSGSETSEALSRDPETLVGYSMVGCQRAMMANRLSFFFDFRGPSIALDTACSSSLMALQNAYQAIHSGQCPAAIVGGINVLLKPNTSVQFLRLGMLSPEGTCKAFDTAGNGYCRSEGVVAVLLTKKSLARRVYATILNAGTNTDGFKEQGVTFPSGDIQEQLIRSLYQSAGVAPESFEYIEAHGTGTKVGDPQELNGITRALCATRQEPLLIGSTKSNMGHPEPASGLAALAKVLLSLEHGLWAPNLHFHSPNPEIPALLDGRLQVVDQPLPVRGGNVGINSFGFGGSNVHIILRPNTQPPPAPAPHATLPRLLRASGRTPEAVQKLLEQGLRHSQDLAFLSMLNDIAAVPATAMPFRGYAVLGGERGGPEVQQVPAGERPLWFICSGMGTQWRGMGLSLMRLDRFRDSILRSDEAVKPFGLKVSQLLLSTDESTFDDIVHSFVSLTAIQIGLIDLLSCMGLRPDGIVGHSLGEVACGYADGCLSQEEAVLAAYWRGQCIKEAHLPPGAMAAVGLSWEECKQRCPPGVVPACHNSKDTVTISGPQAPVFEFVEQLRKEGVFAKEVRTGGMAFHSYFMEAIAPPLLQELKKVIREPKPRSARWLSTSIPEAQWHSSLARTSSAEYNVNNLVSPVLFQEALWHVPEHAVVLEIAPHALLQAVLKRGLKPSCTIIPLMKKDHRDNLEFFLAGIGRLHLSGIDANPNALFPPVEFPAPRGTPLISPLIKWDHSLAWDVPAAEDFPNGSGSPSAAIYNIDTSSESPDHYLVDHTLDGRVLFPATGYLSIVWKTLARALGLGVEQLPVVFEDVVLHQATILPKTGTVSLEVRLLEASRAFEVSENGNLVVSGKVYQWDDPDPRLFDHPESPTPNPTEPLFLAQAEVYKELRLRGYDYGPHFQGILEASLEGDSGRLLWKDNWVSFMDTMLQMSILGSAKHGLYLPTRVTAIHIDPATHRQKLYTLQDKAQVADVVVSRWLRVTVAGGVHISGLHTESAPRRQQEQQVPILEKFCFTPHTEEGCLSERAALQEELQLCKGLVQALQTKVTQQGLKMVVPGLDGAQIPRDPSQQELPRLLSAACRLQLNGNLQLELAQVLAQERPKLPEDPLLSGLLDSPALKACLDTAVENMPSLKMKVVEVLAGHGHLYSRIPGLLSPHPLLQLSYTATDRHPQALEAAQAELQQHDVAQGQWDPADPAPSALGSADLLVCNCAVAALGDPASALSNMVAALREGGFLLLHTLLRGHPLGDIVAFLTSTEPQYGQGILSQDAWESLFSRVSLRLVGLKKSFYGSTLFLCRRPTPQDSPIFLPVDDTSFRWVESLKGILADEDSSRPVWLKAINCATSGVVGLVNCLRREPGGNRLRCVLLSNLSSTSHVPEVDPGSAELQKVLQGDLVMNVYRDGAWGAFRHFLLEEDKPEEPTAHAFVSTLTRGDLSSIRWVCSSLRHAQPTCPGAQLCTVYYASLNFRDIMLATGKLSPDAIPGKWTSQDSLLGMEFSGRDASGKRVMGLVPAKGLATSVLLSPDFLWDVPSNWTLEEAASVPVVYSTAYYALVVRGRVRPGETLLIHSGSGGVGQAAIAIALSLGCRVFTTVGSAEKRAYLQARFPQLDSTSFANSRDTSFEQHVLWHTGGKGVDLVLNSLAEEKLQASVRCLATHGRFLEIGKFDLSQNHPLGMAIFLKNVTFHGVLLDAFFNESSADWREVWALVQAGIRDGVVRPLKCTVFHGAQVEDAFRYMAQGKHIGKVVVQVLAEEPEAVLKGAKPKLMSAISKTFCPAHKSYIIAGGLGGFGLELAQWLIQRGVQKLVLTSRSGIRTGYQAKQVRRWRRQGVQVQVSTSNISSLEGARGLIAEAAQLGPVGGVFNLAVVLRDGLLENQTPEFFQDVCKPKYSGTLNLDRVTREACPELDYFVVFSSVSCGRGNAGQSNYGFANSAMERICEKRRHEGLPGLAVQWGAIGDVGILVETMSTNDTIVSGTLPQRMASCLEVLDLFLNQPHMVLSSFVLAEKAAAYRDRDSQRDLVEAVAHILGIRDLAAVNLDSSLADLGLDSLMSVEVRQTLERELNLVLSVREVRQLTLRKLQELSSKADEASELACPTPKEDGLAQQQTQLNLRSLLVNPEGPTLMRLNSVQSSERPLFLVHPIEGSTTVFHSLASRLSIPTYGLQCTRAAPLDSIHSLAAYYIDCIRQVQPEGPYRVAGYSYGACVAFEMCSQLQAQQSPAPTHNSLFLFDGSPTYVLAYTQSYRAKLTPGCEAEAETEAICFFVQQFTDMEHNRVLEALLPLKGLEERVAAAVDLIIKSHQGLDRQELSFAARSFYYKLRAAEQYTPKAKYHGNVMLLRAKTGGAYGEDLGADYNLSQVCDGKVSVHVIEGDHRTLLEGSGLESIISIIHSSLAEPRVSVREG
SUMO Mot1 rescue – SUMOylation pathway inhibition by Mot1-301 growth rescue. S. cerevisiae Mot1-301 growth rescue, ATP luminescence, 38.5C; percent above DMSO median, 100 means doubled. growth rescue, % at 18.8 µM. 320,000 compounds, 1% hits;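 active = every valid replicate shows activation above 250% relative to neutral control wells; inactive = the rest, any valid replicate at or below 250%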;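 note: OY570 slx delta 5 strain wells were the positive control but not used for scaling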
FAS-TE inh conf – FAS thioesterase (human) inhibition, confirmation; shares compounds with FAS TE block; recombinant FAS-TE, OMFH fluorogenic substrate, fluorescence; inhibition, % at 15 µM; 2,300 compounds, 45% hits;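 active = compounds inhibiting the enzyme by at least 50% at 15 µM in any one of the replicates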;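 note: 0% = enzyme with DMSO only and 100% = wells lacking enzyme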
* marks the source's active call; other numbers are inactive results; nt = no result given. A selection: hits, their analogues and other compounds. The true share with any hit is near 3.1%.

SMILES	NadD block	ATG4B inh	Calb FLC	FAS TE block	SUMO Mot1 rescue	FAS-TE inh conf
Cc1ccc2nc(-c3ccccc3)cc(C(=O)N3CCN(S(=O)(=O)c4c(C)noc4C)CC3)c2c1	15	-15	nt	70*	10	19
Cc1ccc(-c2cc(C(F)F)n3ncc(C(=O)N4CCc5ccccc5C4)c3n2)cc1	2	5	45	53*	47	2
Cc1cc(C)c2c(c1)-c1c(ssc1=S)C(C)(C)N2C(=O)CN1C(=O)c2ccccc2C1=O	12	-1	-2	63*	-10	31
Cc1nn(-c2ccccc2)c(N2CCCC2)c1/C=N/NC(=O)c1cc(-c2cccs2)nc2ccccc12	24	9	11	80*	-5	13
COc1ccc(S(=O)(=O)Nc2c(C)cc(C)cc2C)c2cccnc12	6	-5	1	-36	-7	nt
Cc1ccc(C(=O)c2cnc3cc4c(cc3c2S(=O)(=O)c2ccccc2)OCCO4)cc1	16	35	10	72*	-3	21
COC(=O)C1=C(C)NC(=O)/C1=C\c1cc(C)n(-c2ccc(F)cc2)c1C	6	-13	-8	-8	3	nt
O=C(COC(=O)CCC1CCCC1)Nc1ccc(F)cc1	-5	-13	nt	10	11	nt
CC(=O)Nc1cccc(C(=O)OCC(=O)N2CCC(c3ccccc3)=N2)c1	0	-10	5	-3	6	nt
CCn1c2ccccc2c2cc(NC(=O)C3CCN(S(=O)(=O)c4cccs4)CC3)ccc21	17	-6	-2	66*	30	25
Cc1ccc2cc(/C=C(\C#N)C(N)=O)c(N3CCCCC3)nc2c1	3	-6	7	22	-12	nt
C=CCOc1ccc(C=CC(=O)c2c(O)c(OC)c(OC)c(OC)c2OC)cc1	2	-1	nt	-2	nt	nt
CCCCC(CC)C(=O)Nc1cc([N+](=O)[O-])ccc1F (stereo not given)	2	-3	-20	79*	10	71*
Cc1ccc(C(=O)N/C(=C\c2cccc([N+](=O)[O-])c2)C(=O)Nc2cccc(C(=O)O)c2)cc1	0	3	-1	55*	-6	60*
O=C(NCc1ccc2c(c1)OCO2)c1ccc(C2SCC(=O)N2Cc2ccco2)cc1 (stereo not given)	29	8	-22	59*	-3	50*
CCCSc1cc(NCCOC(=O)CCC)c([N+](=O)[O-])c2nonc12	2	6	-10	51*	31	58*
CCCCCSc1nc(O)cc(=O)[nH]1	2	-2	-2	-4	2	nt
O=C(COC(=O)c1cc(S(=O)(=O)N2CCCCC2)ccc1Cl)NC1CCCCC1	1	nt	nt	7	nt	nt
COc1ccc2cc(C3CC(c4ccco4)=NN3S(=O)(=O)c3ccccc3)c(Cl)nc2c1 (stereo not given)	14	-5	0	71*	6	27
O=C(Cn1cnc2c(NC(=O)OCc3ccccc3)ncnc21)NCCN1CCOCC1	0	-1	nt	-15	13	nt
CCOc1ccc(CCNC(=O)COC(=O)c2cc([N+](=O)[O-])ccc2N2CCOCC2)cc1OCC	1	-13	-1	53*	-11	57*
CC12CCC(C(=O)N(CC(O)CN3CCCCCC3)C1=O)C2(C)C (stereo not given)	-6	-17	-11	-13	5	nt
O=C(CNc1ccccc1)N/N=C/c1cc([N+](=O)[O-])ccc1N1CCCC1	25	-7	1	52*	-10	29
Cc1ccc(S(=O)(=O)/C(C#N)=C/c2c(N3CCCCC3)nc3ccccn3c2=O)cc1	0	9	4	62*	12	36
COc1ccc(N(C(=O)CCl)C(C(=O)NCCc2ccccc2)c2cccs2)cc1Cl (stereo not given)	0	-3	-34	64*	264*	33*
SMILES	NadD block	ATG4B inh	Calb FLC	FAS TE block	SUMO Mot1 rescue	FAS-TE inh conf
COc1ccc(-c2csc(NC(=O)CS(=O)(=O)c3ccccc3)n2)cc1	-3	1	0	7	31	nt
COc1ccc(NC(=O)Nc2cccc3c2O[C@H](CN(C)S(C)(=O)=O)[C@@H](C)CN([C@H](C)CO)C3=O)cc1	2	-2	nt	-8	1	nt
CCCNC(=O)C1(C)CCCN(Cc2ccc(-n3ccnc3)cc2)C1 (stereo not given)	-1	nt	nt	-10	nt	nt
Cc1ccc(C(=O)N/N=C/c2cccc(OC(=O)/C=C/c3ccco3)c2)cn1	-1	-21	2	-2	-21	nt
CCCCNC(=O)CCC(=O)Nc1ccc2nc(N3CCC(C)CC3)cc(C)c2c1	-5	-7	0	60*	-12	45
Cc1ccccc1-n1c(SCC(=O)N/N=C/c2c(C)nn(-c3ccccc3)c2C)nc2ccccc2c1=O	29	33	2	59*	-22	16
CCCCN(C)Cc1c(C)[nH]c2ccccc2c1=O	-11	4	-2	-2	160	nt
CC(C)NC(=O)N(C)C[C@H]1Oc2c(NC(=O)Nc3ccc(C(F)(F)F)cc3)cccc2C(=O)N([C@H](C)CO)C[C@@H]1C	-4	-16	nt	82*	138	86*
O=C1CCCCN1CCC(=O)N1CCCC(Nc2ccccc2)C1 (stereo not given)	-4	2	-8	-7	2	nt
COCCNC(=O)C1(C)CCCN(C(=O)c2ccc(OC)c(OC)c2)C1 (stereo not given)	2	nt	nt	-6	nt	nt
CC(C)(C)OC(=O)N1CCC(c2cc(=O)n3[nH]cc(C(=O)Nc4ccc(F)c(Cl)c4)c3n2)CC1	22	-1	16	77*	2	64*
O=C(CNc1cc(S(=O)(=O)N2CCCC2)ccc1OCC(F)(F)F)Nc1cc(Cl)cc(Cl)c1	nt	nt	3	nt	1	nt
Cc1ccc(OCCSc2nc3ccccc3n2CC(=O)O)cc1C	-2	-1	-7	4	155	nt
O=C(CCCc1c[nH]c2ccccc12)Nc1ncccc1O	-2	5	-2	-1	5	nt
Cc1ccc([N+](=O)[O-])cc1NC(=O)CN(C1CCCCC1)S(=O)(=O)c1ccc(Cl)cc1	-3	9	6	54*	nt	19
NNC(=O)c1ccc(S(=O)(=O)N2CCc3ccccc32)cc1	-4	-4	-4	-3	0	nt
COc1cc(C(=O)NCCOc2ccc(Cl)cc2)ccc1OCc1c(C)noc1C	-6	-7	nt	1	nt	nt
CCCc1ccc(OC(=O)c2ccc(O)cc2Cl)cc1	-4	4	48	19	7	nt
COc1cccc(N2CCN(c3nc(C)cc(C)c3C#N)CC2)c1	-2	-4	-11	21	-6	nt
O=C(CN1CCN(S(=O)(=O)c2ccccc2)CC1)Nc1ccc(Cl)c([N+](=O)[O-])c1	0	2	3	78*	31	18
